According to PubChem BioAssay (Tox21):
Several values for one entry are separate records, joined by “and”; a condition that tells them apart may be missing. Equal values may be shown once. Records with an inconclusive call do not appear. Some compounds were tested as several samples or in several runs, with calls that do not always agree. Activity calls are given as the source filed them. Unless noted, calls follow the shape of the full dose curve.

Columns and labels:
[1] = Nuclear factor erythroid 2-related factor 2/antioxidant responsive element (Nrf2/ARE) small molecule agonists: qHTS cell viability counter screen in human keratinocytes (AID 1919968; active = well fitted cell-killing curve with a large enough effect in the repeat runs; also: nearly all actives have a fitted effect of over 55% in size; also: potency is read from the fitted curve at half-maximal effect)
Method in brief: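 KeratinoSens HaCaT cells, 1,500/well, preincubated 5 h, then exposed to compounds in DMSO for 23 h at 37 C/5% CO2. Viability read as CellTiter-Fluor fluorescence after 1 h, in the same wells as the ARE-luciferase read.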

[2] = Nuclear factor erythroid 2-related factor 2/antioxidant responsive element (Nrf2/ARE) small molecule agonists: luciferase reporter gene qHTS assay in human keratinocytes (AID 1919969); also: nearly all actives have a fitted effect of over 35% in size; also: potency is read from the fitted curve at half-maximal effect
[3] = target: Gonadotropin-releasing hormone receptor (Homo sapiens) (UniProt P30968); assay: Human gonadotropin-releasing hormone receptor (GnRHR) small molecule agonists, calcium flux assay in GnRHR-HEK293 cells (AID 1920063); also: nearly all actives have a fitted effect of over 35% in size
Method in brief: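 HEK293 cells stably expressing human GnRHR were dye-loaded for 1 h at 37 C. Compound was added in agonist mode and fluorescence (Ex/Em 480/540) recorded kinetically for 3 min. Fifteen concentrations, triplicates.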

[4] = G protein-coupled receptor (GPCR) small molecule agonists, calcium flux assay: HEK293 wild type cell line counter screen (AID 1920065)
Method in brief: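 Wild-type HEK293 cells plated 18 h, loaded with calcium dye 1 h at 37 C, then compounds added in agonist mode (ATP as positive control). Kinetic fluorescence Ex/Em 480/540 recorded 3 min at 1 sec intervals; 15 concentrations, triplicate.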

[5] = p53 small molecule agonists, cell-based qHTS assay with human liver microsomes (AID 1963577);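 also: p53 response element beta-lactamase reporter cells with liver microsomes plus NADPH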
Method in brief: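 Metabolically competent format: test substances, human liver microsomes and NADPH (both 0.5 mg/mL final) incubated with p53RE-bla cells 16 h at 37 C. Beta-lactamase reporter signal then quantified by fluorescence.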

[6] = p53 small molecule agonists, cell-based qHTS assay with rat liver microsomes (AID 1963578)
Method in brief: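 Each plate received p53RE-bla cells, then compound, then rat liver microsomes and NADPH (both 0.5 mg/mL final). Plates were held 16 h at 37 C, and beta-lactamase activity was detected with LiveBLAzer over 2 h.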

[7] = p53 small molecule agonists, cell-based qHTS assay with human liver microsomes: qHTS cell viability counter screen (AID 1963579); also: nearly all actives have a fitted effect of over 45% in size; also: potency is read from the fitted curve at half-maximal effect
Method in brief: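 Tox21 library compounds, delivered from DMSO stocks, were tested on p53RE-bla cells together with 0.5 mg/mL human liver microsomes and 0.5 mg/mL NADPH (final) over 16 h at 37 C; CellTiter-Glo luminescence served as the cytotoxicity measure.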

[8] = p53 small molecule agonists, cell-based qHTS assay with rat liver microsomes: qHTS cell viability counter screen (AID 1963580); also: nearly all actives have a fitted effect of over 45% in size
Method in brief: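 In HCT-116 cells carrying a p53 response element-bla reporter, compounds were metabolically activated in situ by rat liver microsomes with NADPH over 16 h. Cell ATP content then served as the cytotoxicity measure.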

[9] = p53 small molecule agonists, cell-based qHTS assay: qHTS cell viability counter screen (AID 1963581); also: nearly all actives have a fitted effect of over 45% in size
Method in brief: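 p53RE-bla HCT-116 cells, compounds added 5 h after plating and incubated 16 h at 37 C. Cytotoxicity measured in the same wells as intracellular ATP by CellTiter-Glo luminescence after 30 min at room temperature.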

[10] = p53 small molecule agonists, cell-based qHTS assay (AID 1963582; active = well fitted activation curve with a large enough effect in the signal ratio in the repeat runs, not every such curve was filed as active; the % refers to the signal ratio)
Method in brief: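 p53RE-bla reporter cells, compounds added in DMSO after 5 h plating, incubated 16 h at 37 C. Beta-lactamase read via 2 h room-temperature LiveBLAzer B/G FRET substrate, fluorescence intensity.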

[11] = target: 5-hydroxytryptamine receptor 2A (Homo sapiens) (UniProt P28223); assay: 5-hydroxytryptamine receptor 2A (HTR2A) small molecule antagonists, cell-based qHTS assay (AID 1963586); also: nearly all actives have a fitted effect of over 45% in size
Method in brief: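 Antagonist-mode intracellular calcium assay: DOI (4 nM) added after 5 min compound pre-incubation at room temperature to dye-loaded HTR2A-CHO cells. Fluorescence followed for 3 min, sampled every second.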

[12] = target: 5-hydroxytryptamine receptor 2A (Homo sapiens) (UniProt P28223); assay: 5-hydroxytryptamine receptor 2A (HTR2A) small molecule agonists, cell-based qHTS assay (AID 1963587); also: nearly all actives have a fitted effect of over 30% in size
Method in brief: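 HTR2A-CHO cells, plated 18 h at 37 C/5% CO2, dye-loaded 1 h at 37 C; compounds in DMSO added by pin tool (agonist mode). Intracellular calcium flux read as kinetic fluorescence on FDSS over 2 min at 1 s intervals.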

[13] = target: Muscarinic acetylcholine receptor M1 (Homo sapiens) (UniProt P11229); assay: Cholinergic receptor muscarinic 1 (CHRM1) small molecule antagonists, cell-based qHTS assay (AID 1963588); also: nearly all actives have a fitted effect of over 40% in size; also: potency is read from the fitted curve at half-maximal effect
Method in brief: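 CHRM1-CHO calcium-flux assay, antagonist mode. Cells were seeded 18 h, dye-loaded 1 h at 37 C and given compound for 5 min at RT, then acetylcholine was added at 50nM. FDSS fluorescence was read 3 min; 15 concentrations, three runs.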

[14] = target: Muscarinic acetylcholine receptor M1 (Homo sapiens) (UniProt P11229); assay: Cholinergic receptor muscarinic 1 (CHRM1) small molecule agonists, cell-based qHTS assay (AID 1963589); also: nearly all actives have a fitted effect of over 35% in size
Method in brief: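 CHO cells stably expressing human CHRM1 were loaded with calcium dye for 1 h at 37 C, then compound was added in agonist mode. Intracellular calcium fluorescence was followed kinetically at 1 s intervals. Fifteen concentrations were tested in three independent runs.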

[15] = cAMP Responsive Elements (CRE) small molecule agonists, cell-based qHTS assay (AID 1963590)
Method in brief: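 CRE-bla HEK 293T cells, 2,000/well in DMEM with 10% dialyzed FBS and 25 mM HEPES, pre-incubated 18 h at 37 C, then exposed to compound 3 h at 37 C. Beta-lactamase reporter read with LiveBLAzer B/G FRET substrate after 2 h at room temperature.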

[16] = cAMP Responsive Elements (CRE) small molecule antagonists, cell-based qHTS assay (AID 1963591; active = well fitted inhibition curve with a large enough effect in the signal ratio in the repeat runs, not every such curve was filed as active; the % refers to the signal ratio)
Method in brief: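 CRE-bla HEK293T cells plated 18 h, then given compound plus NKH477 at 0.25 uM final for 3 h at 37C. Beta-lactamase reporter read with LiveBLAzer B/G FRET substrate after 2 h at room temperature.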

[17] = target: Beta-2 adrenergic receptor (Homo sapiens) (UniProt P07550); assay: Adrenergic beta2 receptor (ADRB2) small molecule antagonists, cell-based qHTS assay (AID 1963592); also: series mostly up to about 92 µM; nearly all actives have a fitted effect of over 50% in size
Method in brief: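 Cells (CHO, stable ADRB2 overexpression) incubated 18-20hr at 37C; compounds added from DMSO; agonist mix (1nM isoproterenol, 100uM IBMX, 25uM Ro-20-1724) added; 0.5hr RT; d2-cAMP and anti-cAMP-cryptate added; 1hr RT; 665/615 nm read.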

[18] = target: Beta-2 adrenergic receptor (Homo sapiens) (UniProt P07550); assay: Adrenergic beta2 receptor (ADRB2) small molecule agonists, cell-based qHTS assay (AID 1963593);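 also: CHO cells stably overexpressing human ADRB2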
Method in brief: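 CHO cells stably over-expressing ADRB2 were plated overnight at 37C, then dosed with compounds plus a stimulation mix containing 100uM IBMX and 25uM Ro-20-1724 for 0.5hr at room temperature. cAMP was measured by HTRF competition, 1hr.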

[19] = target: D(2) dopamine receptor (Homo sapiens) (UniProt P14416); assay: Dopamine D2 receptor (DRD2) small molecule agonists, cell-based qHTS assay (AID 1963594); also: nearly all actives have a fitted effect of over 35% in size
Method in brief: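 HEK293 cells stably expressing DRD2 were cultured 24 h at 37 C, then given Ro20-1724 (0.1 mM final) and compounds for 10 min at room temperature. NKH477 (200nM) was then added for 30 min. cAMP was read by HTRF.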

[20] = target: D(2) dopamine receptor (Homo sapiens) (UniProt P14416); assay: Dopamine D2 receptor (DRD2) small molecule antagonists, cell-based qHTS assay (AID 1963595; active = well fitted inhibition curve with a large enough effect in the signal ratio in the repeat runs, with a control signal flat; the % refers to the signal ratio)
Method in brief: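 Stable D2 receptor HEK293 line, 24 h after seeding. Compound preincubated 10 min, then quinpirole (12 nM) with forskolin analogue NKH477 (200 nM), 30 min, room temperature. Detection by time-resolved FRET of cAMP.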

Measured: Potency

Chain of Muscarinic acetylcholine receptor M1 (Homo sapiens) (P11229 whole entry, looked up): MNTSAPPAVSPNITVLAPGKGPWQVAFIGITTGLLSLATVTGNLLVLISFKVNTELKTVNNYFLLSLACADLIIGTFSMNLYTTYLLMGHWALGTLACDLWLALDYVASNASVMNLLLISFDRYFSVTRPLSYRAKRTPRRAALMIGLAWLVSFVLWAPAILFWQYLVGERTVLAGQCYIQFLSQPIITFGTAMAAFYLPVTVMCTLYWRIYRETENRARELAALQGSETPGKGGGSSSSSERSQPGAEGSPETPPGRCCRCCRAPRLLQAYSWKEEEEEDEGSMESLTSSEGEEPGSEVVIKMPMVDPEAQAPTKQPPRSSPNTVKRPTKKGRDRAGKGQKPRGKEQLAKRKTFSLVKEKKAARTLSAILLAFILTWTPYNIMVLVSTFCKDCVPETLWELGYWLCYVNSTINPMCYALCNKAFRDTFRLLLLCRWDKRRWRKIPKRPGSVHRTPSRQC
Chain of Gonadotropin-releasing hormone receptor (Homo sapiens) (P30968 whole entry, looked up): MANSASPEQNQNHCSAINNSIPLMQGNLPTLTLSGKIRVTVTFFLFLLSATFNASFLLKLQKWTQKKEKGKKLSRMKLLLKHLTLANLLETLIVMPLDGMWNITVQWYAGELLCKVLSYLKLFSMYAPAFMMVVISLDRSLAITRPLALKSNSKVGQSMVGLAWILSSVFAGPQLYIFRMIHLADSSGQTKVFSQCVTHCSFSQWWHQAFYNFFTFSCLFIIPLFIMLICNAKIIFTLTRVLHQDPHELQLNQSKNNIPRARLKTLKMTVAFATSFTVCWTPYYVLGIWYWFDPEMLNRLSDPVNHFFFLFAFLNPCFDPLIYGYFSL
Chain of Beta-2 adrenergic receptor (Homo sapiens) (P07550 whole entry, looked up): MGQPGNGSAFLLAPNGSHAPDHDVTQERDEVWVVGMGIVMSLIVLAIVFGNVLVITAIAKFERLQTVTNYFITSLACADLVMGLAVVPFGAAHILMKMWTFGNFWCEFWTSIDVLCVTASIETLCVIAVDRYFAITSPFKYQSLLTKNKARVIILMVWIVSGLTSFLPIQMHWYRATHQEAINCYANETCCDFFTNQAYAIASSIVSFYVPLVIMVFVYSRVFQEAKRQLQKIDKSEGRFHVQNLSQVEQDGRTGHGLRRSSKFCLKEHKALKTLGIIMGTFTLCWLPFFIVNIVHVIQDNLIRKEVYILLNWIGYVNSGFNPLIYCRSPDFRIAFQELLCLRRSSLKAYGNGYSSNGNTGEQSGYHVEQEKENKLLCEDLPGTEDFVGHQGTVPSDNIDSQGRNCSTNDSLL
Chain of D(2) dopamine receptor (Homo sapiens) (P14416 whole entry, looked up): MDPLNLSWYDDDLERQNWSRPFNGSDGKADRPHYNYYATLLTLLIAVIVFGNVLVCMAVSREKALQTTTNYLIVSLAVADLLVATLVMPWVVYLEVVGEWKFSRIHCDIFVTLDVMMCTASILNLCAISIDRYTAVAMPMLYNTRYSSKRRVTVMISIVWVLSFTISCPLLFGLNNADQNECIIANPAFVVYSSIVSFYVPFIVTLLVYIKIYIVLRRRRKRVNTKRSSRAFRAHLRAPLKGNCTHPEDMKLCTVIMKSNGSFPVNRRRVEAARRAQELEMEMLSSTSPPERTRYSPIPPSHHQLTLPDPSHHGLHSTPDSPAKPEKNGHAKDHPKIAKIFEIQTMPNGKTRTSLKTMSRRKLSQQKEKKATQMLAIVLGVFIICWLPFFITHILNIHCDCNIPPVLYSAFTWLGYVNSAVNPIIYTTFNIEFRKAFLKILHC
Chain of 5-hydroxytryptamine receptor 2A (Homo sapiens) (P28223 whole entry, looked up): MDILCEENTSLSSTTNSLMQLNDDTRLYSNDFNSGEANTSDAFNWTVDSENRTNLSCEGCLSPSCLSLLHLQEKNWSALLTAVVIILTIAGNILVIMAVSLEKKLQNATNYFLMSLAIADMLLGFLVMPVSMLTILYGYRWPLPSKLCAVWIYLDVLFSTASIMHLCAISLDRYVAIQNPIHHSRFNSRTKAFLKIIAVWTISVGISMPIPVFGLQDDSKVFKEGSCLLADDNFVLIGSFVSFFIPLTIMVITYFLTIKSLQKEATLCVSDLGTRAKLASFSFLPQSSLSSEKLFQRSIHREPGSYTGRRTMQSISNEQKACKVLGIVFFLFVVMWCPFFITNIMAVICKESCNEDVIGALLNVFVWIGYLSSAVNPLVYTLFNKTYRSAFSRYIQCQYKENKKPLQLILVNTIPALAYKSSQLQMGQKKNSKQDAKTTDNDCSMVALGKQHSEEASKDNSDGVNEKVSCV

CC/C=C(\C(=O)N[C@@H]1C(=O)N2C(C(=O)OCOC(=O)C(C)(C)C)=C(COC(N)=O)CS[C@H]12)c1csc(N)n1
inactive and 29.8 µM (active): [2]
not listed: [20]
inactive: all other assays above

NC(=O)N/N=C/c1ccc([N+](=O)[O-])o1
inactive and 30.6 µM (active): [2]
not listed: [4] | [7] | [9]
inactive: all other assays above

COc1ccc2c(c1)c(CC(=O)O)c(C)n2C(=O)c1ccc(Cl)cc1
inactive: [1] | [2] | [3] | [5] | [6] | [7] | [8] | [9] | [17] | [19] | [20]

Cc1ccc(C(=O)O)o1
not listed: [4] | [5] | [6] | [10]
inactive: all other assays above

C1CNCCN1
4.86 µM (active) and inactive: [13]
not listed: [4] | [8]
inactive: all other assays above

CNC[C@H](O)[C@@H](O)[C@H](O)[C@H](O)CO
not listed: [4] | [10] | [15] | [18]
inactive: all other assays above

Nc1c2c(nc3ccccc13)CCCC2
48.6 µM (active) and inactive: [2]
54.5 µM (active) and inactive: [1]
not listed: [4] | [11] | [12] | [13] | [14] | [15] | [19]
inactive: all other assays above

CCC(C)OC(=O)c1ccc(O)cc1 (stereo unspecified)
not listed: [4] | [10] | [18]
inactive: all other assays above

C=C(C)C(=O)OCCC[Si](OC)(OC)OC
not listed: [4] | [10] | [18]
inactive: all other assays above

O=C(O)c1ccccc1Nc1cccc(C(F)(F)F)c1
40.8 µM (active) and inactive: [7]
13.7 µM (active) and inactive: [2]
not listed: [4] | [10] | [15]
inactive: all other assays above

CC1(C)O[C@@H]2C[C@H]3[C@@H]4C[C@H](F)C5=CC(=O)CC[C@]5(C)[C@H]4[C@@H](O)C[C@]3(C)[C@]2(C(=O)CO)O1
not listed: [4] | [11] | [12] | [13] | [14] | [16] | [18]
inactive: all other assays above

O=C(O)c1[nH]n(-c2ccc(S(=O)(=O)O)cc2)c(=O)c1N=Nc1ccc(S(=O)(=O)O)cc1
active: [1] 24.4 µM and 45.4 µM
not listed: [20]
inactive: all other assays above

C=C(C)CNCC
inactive: all assays above

O=C(O)C(=O)O
not listed: [4] | [5] | [6] | [10] | [14] | [15] | [18]
inactive: all other assays above

CCC(C)(O)CCCC(C)C (stereo unspecified)
not listed: [4] | [6] | [11] | [17]
inactive: all other assays above

O=C(c1ccccc1)C(O)c1ccccc1 (stereo unspecified)
not listed: [4] | [5] | [6] | [10] | [11] | [16]
inactive: all other assays above
